Bioassay records as filed in PubChem.
Shown are actives, neighbours in structure and some others; about 12% of the full set was active somewhere.
CHX counter: counter-screen for Shiga toxin inhibitors: cycloheximide protein synthesis inhibition; actives 12% (n = 300,000); max response, %; cell reporter, cycloheximide protein synthesis inhibition counterscreen; AID 2314; in the data active = max response mostly above about 13%, no sharp cut-off; inactive = mostly below about 14%; note: read at 38.3 µM for the half of the compounds with a filed dose
Marburg entry inh: inhibitors of Marburg virus binding or cell entry; Marburg virus pseudotyped entry inhibition, cell reporter; Potency, µM (top dose mostly 37.8 µM), most hits filed as inhibitors; actives 1.8% (n = 300,000); calls by dose curve; tested in HEK293 cells
Shiga toxin inh: Shiga toxin inhibition | Vero cells, Shiga toxin protein synthesis inhibition reporter | inhibition, % at 38.7 µM | actives 9.2% (n = 290,000); in the data active = inhibition mostly above about 28%, no sharp cut-off; inactive = mostly below about 43%
Lassa entry inh: blocks Lassa virus binding to or entry into cells; Lassa virus pseudotype entry inhibition, cell reporter; Potency, µM (titrated, usually from 37.9 µM), actives largely listed as inhibitors; actives 1.2% (n = 300,000); AID 540256; calls by dose curve; tested in HEK293 cells; note: nearly all actives have a fitted effect of over 50% in size
Numbers stand for hits; . = inactive; ? = inconclusive; / = no result shown.

SMILES | CHX counter | Marburg entry inh | Shiga toxin inh | Lassa entry inh
O=S1(=O)N=C(N(Cc2cccs2)c2ccc(O)cc2)c2ccccc21 | . | . | . | ?
O=C(Nc1cccnc1)c1cccnc1Cl | . | . | . | .
COc1ccc(NC(=O)c2coc(=O)c3ccccc23)cc1OC | / | . | / | .
COc1cccc(NC(=O)CSc2nc(N)cc(N)n2)c1 | . | . | . | .
Cn1c(=O)n(-c2ccc3c(c2)OCO3)c2nc(-c3ccccc3)nc(C(N)=O)c21 | / | ? | / | .
CC1=CC[C@@H](COc2ccccc2)O[C@@]2(C1)C(=O)N(Cc1ccccc1C(F)(F)F)c1cccc(Br)c12 | / | . | / | /
Fc1cccc(CSc2nc3ccncc3[nH]2)c1 | 32 | . | 50 | ?
CS(=O)(=O)N(Cc1ccccc1)c1ccccc1C(=O)Nc1ccccc1C(=O)NCc1ccco1 | . | 4.1µM | . | .
CC(=O)c1ccc(OCc2cc(C(=O)N3CCC(c4ccncc4)CC3)no2)cc1 | . | / | . | /
CC(=O)c1ccc(NC(=O)C2CCCO2)cc1 (stereo not drawn) | 38 | / | / | /
COc1ccccc1CN1CC(C(=O)N(C)CCc2nc3ccc(F)cc3[nH]2)CCC1=O (stereo not drawn) | . | / | . | /
C/C(Cc1ccccc1)=N\NC(=O)c1ccc(F)cc1 | 26 | . | . | ?
COc1ccc(C(=O)Nc2cccnc2)cc1OC | 13 | . | . | .
Cc1c(C(=O)NCc2ccc(F)cc2)sc2nc(-c3ccccc3)cn12 | / | / | / | .
Cn1ccc(C(=O)Nc2sc3c(c2C#N)CCC3)n1 | 16 | / | . | /
COc1ccc(C(=O)NC(C)c2nc3ccccc3n2C)cc1OC (stereo not drawn) | . | . | . | .
CC(NC(=O)CNC(=O)C1O[C@@H]2OC(C)(C)O[C@@H]2[C@H]2OC(C)(C)O[C@@H]12)C(=O)O (stereo partly drawn) | . | / | . | /
CCCN(C(=O)Cn1cnc2onc(-c3ccc(F)cc3)c2c1=O)c1cccc(Cl)c1 | / | / | / | .
Cc1c(/C=N/Nc2ccc(C(=O)O)cc2)c2ccccc2n1C | 42 | / | . | /
COc1ccc2[nH]c3c(NCCN(C(C)C)C(C)C)ncnc3c2c1 | . | 11µM | . | .
COc1cc(NC(=O)c2ccccc2Cl)ccc1NC(=O)c1cccs1 | 46 | ? | 105 | .
O=C(COC(=O)c1ccc(F)cc1Cl)NC1CCCCCCC1 | / | . | / | .
Cc1ccc2c(CSc3nnc4ccccn34)cc(=O)oc2c1C | . | . | 60 | .
CC[C@H](CO)Nc1nc(Nc2cccc(Cl)c2)c2ncn(C(C)C)c2n1 | 10 | / | . | /
CC(C)c1ccccc1NC(=O)C1CN(S(=O)(=O)c2ccccc2)CCN1S(=O)(=O)c1ccccc1 (stereo not drawn) | . | ? | . | ?
SMILES | CHX counter | Marburg entry inh | Shiga toxin inh | Lassa entry inh
S=c1[nH]nc(-c2ccc3ccccc3n2)n1-c1ccc(Cl)cc1 | . | ? | . | .
CN(c1cccc2cccnc12)S(=O)(=O)c1ccccc1 | . | . | . | .
CCCCCn1c(CN2CCN(c3cc(Cl)ccc3C)CC2)nc2c1c(=O)[nH]c(=O)n2C | . | 16µM | . | ?
COc1cccc(Nc2nnc(SCC(=O)N3CCOCC3)s2)c1 | 16 | . | . | .
COc1ccc(CNC(=O)COC(=O)/C=C/c2cccc(Br)c2)cc1 | . | . | . | .
COc1cccc([C@H]2Oc3ccc(OC)cc3/C(=N\OC[C@@H](C)[C@H](OCc3ccccc3)C(C)C)[C@@H]2O)c1 | / | . | / | /
CCOC(=O)c1c(C)n(Cc2ccco2)c2ccc(O)cc12 | . | ? | . | .
O=c1[nH]c(COc2ccc(Cl)cc2Cl)nc2ccccc12 | 37.7 | . | 41.3 | .
COc1ccc(/C=N/Nc2nnc(Cc3ccccc3)c(=O)[nH]2)cc1 | . | . | . | .
COC(=O)c1ccc(Cn2nnc3sc4c(c3c2=O)CCCC4)cc1 | / | ? | / | .
N#Cc1cnc2sc3ccccc3n2c1=N | 47 | . | 51 | .
CCc1cc(C(=O)NNC(=S)NC2CCCCC2)cs1 | 46 | / | 54 | /
CCc1ccc(OCC(=O)N(C)C)c(Br)c1 | . | . | . | .
Cc1ccc(C(=O)N/N=C\c2c(C)nn(-c3ccccc3)c2Cl)cn1 | . | . | . | .
Cc1ccc2c(CSc3nnc(N)s3)cc(=O)oc2c1 | 32 | . | 60 | .
Cc1ccc(NC(=O)c2ccoc2)cc1-c1ccc(C(=O)NCC2CC2)cc1 | / | / | / | 3.1µM
CCCCCN(C(=O)CCC(=O)OCC(=O)Nc1ccc(C)cc1F)c1c(N)n(CCCC)c(=O)[nH]c1=O | . | . | . | .
C/C(=N\Nc1ncc(Cl)cc1Cl)c1ccc(N2CCOCC2)cc1 | 38.3 | ? | 85.0 | .
CCOC(=O)C1=C(COC(=O)[C@@H]2CCCN2S(=O)(=O)c2ccc(C)cc2)NC(=O)NC1C (stereo partly drawn) | 12 | . | . | .
O=C(NC(c1ccccc1)C(Cl)Cl)c1ccccc1 (stereo not drawn) | . | ? | . | .
COc1ccc(S(=O)(=O)NC(C)C(=O)NCc2ccccn2)cc1OC (stereo not drawn) | . | . | . | .
Cc1ccc(C)c2sc(N3CCN(C(=O)c4ccc([N+](=O)[O-])o4)CC3)nc12 | / | 13µM | / | ?
COc1ccc(-n2c(-c3ccc(C)cc3)n[nH]c2=S)cc1 | . | . | . | .
N#C/C(=C\Nc1ccc2c(c1)OCCO2)c1nc(-c2ccccc2)cs1 | . | . | . | .
c1ccc(-c2cc(-c3nc(-c4ccccn4)no3)c3ccccc3n2)cc1 | / | . | / | ?
SMILES | CHX counter | Marburg entry inh | Shiga toxin inh | Lassa entry inh
CCOC(=O)c1[nH]c2ccc(OC)cc2c1C | 28.9 | . | 73.4 | .
c1ccc2c(c1)oc1c(NCC3CCCO3)ncnc12 (stereo not drawn) | 34 | . | 54 | .
C1=C(CCNc2ncnc3c2[nH]c2ccccc23)CCCC1 | 26 | ? | 116 | ?
COC(=O)c1c(-c2cccs2)csc1NC(=O)c1cccnc1 | 37 | . | 60 | .
Cc1c(/C=N\NC(=O)C2COc3ccccc3O2)c2ccccc2n1C (stereo not drawn) | . | . | . | ?
Cc1cc(/C=N/NC(=O)c2cccc(N(C)C)c2)c(C)n1-c1cc(C(=O)O)cc(C(=O)O)c1 | . | . | . | .
CCN(CC(=O)Nc1ccc2c(c1)OCCO2)Cc1cc(=O)oc2c(C)c(C)ccc12 | 9.1 | . | . | .
COc1cc(NC(=O)c2csc3c2CCCC3)ncn1 | 40 | ? | 53 | .
CC(=O)Nc1sc(N/N=C\c2ccccc2F)nc1-c1cccs1 | 38 | ? | 62 | ?
COc1ccc2c(Cn3cnc4cc([N+](=O)[O-])ccc4c3=O)cc(=O)oc2c1 | . | 4.47µM | . | ?
CCn1c(C)nc2cc(C(=O)N/N=C/c3cccc(OC)c3O)ccc21 | . | ? | 59.5 | ?
CC1CCN(CCOCCOc2ccc(Cl)cc2Br)CC1 | . | ? | . | ?
COc1cccc(NC(=O)CC(=O)c2ccc([N+](=O)[O-])cc2)c1 | 51 | / | 71 | /
Cc1ccc(N=C2NC(=O)C(CO)(CO)S2)cc1 | 8.8 | . | . | .
O=C1N/C(=C/c2cccs2)C(=O)N1Cc1ccc(Br)cc1 | . | . | . | .
CCOc1ccc(-c2nc(CSCC(=O)NCCc3ccccc3)c(C)o2)cc1 | / | / | / | .
O=C(CSc1ccc(-c2cccnc2)nn1)Nc1ccc(F)cc1 | . | . | . | .
OC1CN=C2CCCc3c2n(c2ccc(Cl)cc32)C1 (stereo not drawn) | . | . | . | .
CCCCOc1ccc(/C=C2/Sc3ccccc3C2=O)cc1 | . | . | . | ?
Cc1ccc(S(=O)(=O)c2c(N)n(/N=C/c3ccco3)c3nc4ccccc4nc23)cc1C | . | 7.08µM | . | .
COc1ccc(/C=C2\SC(=O)N(CCNC(=O)C3CCN(S(=O)(=O)c4cccs4)CC3)C2=O)cc1 | 35 | ? | 44 | .
CCN(CC)S(=O)(=O)c1cccc(-c2nnc(SCCOc3ccccc3)o2)c1 | . | ? | . | 10µM
